According to PubChem BioAssay (NCI):
The panel holds about 79,000 compounds, 15% with a hit somewhere; the sample as a whole holds those more often. Values without a mark were called inactive. The source made the active and inactive calls. Cut-off read from the data, not from the text of the source: active = growth inhibition above about 70%; inactive = the rest.

Tests used:
[1] = NCI Yeast Anticancer Drug Screen. Data for the rad52 strain (AID 147);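 note: 0% = growth of vehicle-treated control cultures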; details: S. cerevisiae rad52 mutant growth inhibition, hits give high values
In short: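 Growth of repair-deficient yeast cells was compared between compound-treated and vehicle-treated cultures to give percent inhibition.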

[2] = NCI Yeast Anticancer Drug Screen. Data for the wt1 strain (AID 149);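 note: 0% = growth of vehicle-treated wt1 cultures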; details: S. cerevisiae wt1 strain (SPY 50644) growth inhibition, hits give high values
In short: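 Compounds are added to wt1 yeast cultures. Growth is then measured. Inhibition is expressed relative to vehicle-treated controls.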

[3] = NCI Yeast Anticancer Drug Screen. Data for the rad50EPP+ strain (AID 151);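 note: 0% = growth of vehicle-treated control cultures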; details: S. cerevisiae rad50 mutant strain, hits give high values
In short: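 Measured: growth inhibition of rad50EPP+ yeast. Reference: vehicle-treated controls. Screen uses strains with defined genetic alterations in DNA damage repair or cell cycle control.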

[4] = NCI Yeast Anticancer Drug Screen. Data for the mgt1 strain (AID 153); details: S. cerevisiae mgt1 mutant growth inhibition, hits give high values
In short: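 Compounds were applied to mgt1 mutant yeast, and growth was then compared against vehicle-treated control cultures to give percent inhibition.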

[5] = NCI Yeast Anticancer Drug Screen. Data for the rad50 strain (AID 155);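 note: 0% = growth of vehicle-only cultures of the same strain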; details: S. cerevisiae rad50 strain growth inhibition, hits give high values
In short: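 Inhibition values express reduced yeast growth in compound-treated cultures relative to vehicle-treated controls.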

[6] = NCI Yeast Anticancer Drug Screen. Data for the mec2-1 strain (AID 157); details: S. cerevisiae mec2-1 strain, hits give high values
In short: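 Compounds were applied to mec2-1 yeast cells. Their growth was then compared with that of vehicle-treated cultures to give growth inhibition.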

[7] = NCI Yeast Anticancer Drug Screen. Data for the rad14 strain (AID 159);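 note: 0% = growth of vehicle-treated control cultures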; details: S. cerevisiae rad14 strain growth inhibition, hits give high values
In short: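 A mutant yeast strain defective in DNA damage repair is treated with compound; inhibition of its growth is scored against untreated, vehicle-exposed cultures.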

[8] = NCI Yeast Anticancer Drug Screen. Data for the sgs1 mgt1 strain (AID 161);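 note: 0% = growth of cultures given vehicle only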; details: S. cerevisiae sgs1 mgt1 strain, hits give high values
In short: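 Compounds are added to genetically altered yeast, and growth is compared with cultures given vehicle alone to give percent inhibition.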

[9] = NCI Yeast Anticancer Drug Screen. Data for the CLN2oe strain (AID 163);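 note: 0% = growth of vehicle-only control cultures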; details: S. cerevisiae CLN2oe strain, hits give high values
In short: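 Cells of an engineered yeast line with disturbed cell-cycle regulation are treated with compound. Inhibition of growth is then calculated relative to the vehicle-treated reference.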

[10] = NCI Yeast Anticancer Drug Screen. Data for the cln2 rad14 strain (AID 165);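 note: 0% = growth equal to vehicle treated cultures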; details: S. cerevisiae cln2 rad14 strain, hits give high values
In short: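 Strain: cln2 rad14 yeast, altered in cell cycle control and DNA damage repair. Read-out: growth inhibition vs vehicle.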

[11] = NCI Yeast Anticancer Drug Screen. Data for the bub3 strain (AID 167); details: S. cerevisiae bub3 mutant strain, hits give high values
In short: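 Steps: expose the mutant yeast strain to compound; grow alongside vehicle-treated cultures; measure growth; express inhibition against the vehicle cultures.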

[12] = NCI Yeast Anticancer Drug Screen. Data for the wt2 strain (AID 169);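 note: 0% = growth of vehicle-treated yeast cultures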; details: S. cerevisiae wt2 strain growth inhibition, hits give high values
In short: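 Growth of compound-treated yeast is measured and expressed as inhibition relative to vehicle-only controls.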

[13] = NCI Yeast Anticancer Drug Screen. Data for the mlh1 strain (AID 171);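 note: 0% = growth of vehicle-treated control cultures of the same strain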; details: S. cerevisiae mlh1 strain growth inhibition, hits give high values
In short: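 Test agents were incubated with yeast bearing a defined DNA damage repair or cell cycle control alteration; values are growth inhibition normalised to vehicle-treated cultures.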

[14] = NCI Yeast Anticancer Drug Screen. Data for the sgs1 strain (AID 173);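 note: 0% = growth of vehicle-only control cultures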; details: S. cerevisiae sgs1 mutant, hits give high values
In short: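 Strain with an altered DNA repair or cell cycle pathway exposed to compound. Growth then measured. Value = inhibition versus vehicle control.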

[15] = NCI Yeast Anticancer Drug Screen. Data for the mlh1 rad18 strain (AID 175); details: S. cerevisiae mlh1 rad18 strain growth inhibition, hits give high values
In short: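 A repair-deficient yeast strain is exposed to test compound, and growth is scored relative to vehicle-treated controls.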

[16] = NCI Yeast Anticancer Drug Screen. Data for the rad18 strain (AID 177); details: S. cerevisiae rad18 mutant growth inhibition, hits give high values
In short: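 DNA-repair-defective yeast; compound treatment; growth inhibition scored against vehicle.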

[17] = at 5.0 µM (retest, dose inferred, filed as 0.5)
[18] = at 50.0 µM (retest, dose inferred, filed as 5.0)

**Q.** Which results are given for `[O-][n+]1c2cccc(O)c2[n+]([O-])c2cccc(O)c21`?
**A.** growth inhibition ([1]; at 1.2 µM): 23%; growth inhibition ([1]; at 3.7 µM): 57%; growth inhibition ([1]; at 11.0 µM): 89% (active); growth inhibition ([1]; at 33.0 µM): 93% (active); growth inhibition ([1]; at 100.0 µM): 95% (active); growth inhibition ([2]; at 1.2 µM): 2%; growth inhibition ([2]; at 3.7 µM): 2%; growth inhibition ([2]; at 11.0 µM): 7%; growth inhibition ([2]; at 33.0 µM): 10%; growth inhibition ([2]; at 100.0 µM): 15%; growth inhibition ([3]; at 1.2 µM): 25%; growth inhibition ([3]; at 3.7 µM): 63%; growth inhibition ([3]; at 11.0 µM): 89% (active); growth inhibition ([3]; at 33.0 µM): 94% (active); growth inhibition ([3]; at 100.0 µM): 96% (active); growth inhibition ([4]; at 1.2 µM): 3%; growth inhibition ([4]; at 3.7 µM): 10%; growth inhibition ([4]; at 11.0 µM): 8%; growth inhibition ([4]; at 33.0 µM): 2%; growth inhibition ([4]; at 100.0 µM): 18%; growth inhibition ([5]; at 1.2 µM): 24%; growth inhibition ([5]; at 3.7 µM): 55%; growth inhibition [5, 17]: 15%; growth inhibition ([5]; at 11.0 µM): 85% (active); growth inhibition ([5]; at 33.0 µM): 92% (active); growth inhibition [5, 18]: 95% (active); growth inhibition ([5]; at 50.0 µM): 86.4% (active); growth inhibition ([5]; at 100.0 µM): 95% (active); growth inhibition ([6]; at 1.2 µM): 3%; growth inhibition ([6]; at 3.7 µM): 9%; growth inhibition [6, 17]: 15%; growth inhibition ([6]; at 11.0 µM): 18%; growth inhibition ([6]; at 33.0 µM): 26%; growth inhibition [6, 18]: 80% (active); growth inhibition ([6]; at 50.0 µM): 35.8%; growth inhibition ([6]; at 100.0 µM): 46%; growth inhibition ([7]; at 1.2 µM): 2%; growth inhibition ([7]; at 3.7 µM): 23%; growth inhibition ([7]; at 11.0 µM): 12%; growth inhibition ([7]; at 33.0 µM): 20%; growth inhibition ([7]; at 100.0 µM): 38%; growth inhibition [8, 17]: 6%; growth inhibition [8, 18]: 81% (active); growth inhibition ([8]; at 50.0 µM): 35%; growth inhibition ([9]; at 1.2 µM): 0%; growth inhibition ([9]; at 3.7 µM): 0%; growth inhibition ([9]; at 11.0 µM): 3%; growth inhibition ([9]; at 33.0 µM): 11%; growth inhibition ([9]; at 100.0 µM): 11%; growth inhibition [10, 17]: 65%; growth inhibition [10, 18]: 94% (active); growth inhibition ([10]; at 50.0 µM): 82.8% (active); growth inhibition ([11]; at 1.2 µM): 4%; growth inhibition ([11]; at 3.7 µM): 3%; growth inhibition [11, 17]: 0%; growth inhibition ([11]; at 11.0 µM): 0%; growth inhibition ([11]; at 33.0 µM): 3%; growth inhibition [11, 18]: 72% (active); growth inhibition ([11]; at 50.0 µM): 42.8%; growth inhibition ([11]; at 100.0 µM): 1%; growth inhibition ([12]; at 1.2 µM): 2%; growth inhibition ([12]; at 3.7 µM): 5%; growth inhibition ([12]; at 11.0 µM): 11%; growth inhibition ([12]; at 33.0 µM): 12%; growth inhibition ([12]; at 100.0 µM): 24%; growth inhibition ([13]; at 1.2 µM): 3%; growth inhibition ([13]; at 3.7 µM): 0%; growth inhibition ([13]; at 11.0 µM): 11%; growth inhibition ([13]; at 33.0 µM): 18%; growth inhibition ([13]; at 100.0 µM): 44%; growth inhibition ([14]; at 1.2 µM): 6%; growth inhibition ([14]; at 3.7 µM): 14%; growth inhibition ([14]; at 11.0 µM): 31%; growth inhibition ([14]; at 33.0 µM): 46%; growth inhibition ([14]; at 100.0 µM): 66%; growth inhibition [15, 17]: -7%; growth inhibition [15, 18]: 94% (active); growth inhibition ([15]; at 50.0 µM): 57.2%; growth inhibition ([16]; at 1.2 µM): 31%; growth inhibition ([16]; at 3.7 µM): 75% (active); growth inhibition ([16]; at 11.0 µM): 92% (active); growth inhibition ([16]; at 33.0 µM): 94% (active); growth inhibition ([16]; at 100.0 µM): 94% (active)
